Test results as given in PubChem BioAssay (EPA / NIEHS).
“And” between values parts separate entries of the source, which are not always exact repeats. Identical values can stand only once. Inconclusive results are not listed. Where a structure was tested more than once in an assay, its records may differ in their call. The source made the active and inactive calls. How the source made its calls, unless noted: active means hit-call score of the fitted dose curve at least 0.9, where 1 is the maximum; inactive means score below 0.9.

Legend:
[1] = molecular target: human RAR-related Orphan Receptor gamma (RORg), RORC (gene 6097) (UniProt P51449); assay: ATG_RORg_TRANS: Attagene TRANS-FACTORIAL HepG2 Assay for human RAR-related Orphan Receptor gamma (RORg) (AID 2283011; active means hit-call score of the fitted dose curve at least 0.9, where 1 is the maximum;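 on AC50: potency for induction of reporter transcripts above DMSO so activators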)
human RAR-related Orphan Receptor gamma (RORg), RORC (gene 6097), sequence (P51449 whole entry, looked up, the tested form may be a part): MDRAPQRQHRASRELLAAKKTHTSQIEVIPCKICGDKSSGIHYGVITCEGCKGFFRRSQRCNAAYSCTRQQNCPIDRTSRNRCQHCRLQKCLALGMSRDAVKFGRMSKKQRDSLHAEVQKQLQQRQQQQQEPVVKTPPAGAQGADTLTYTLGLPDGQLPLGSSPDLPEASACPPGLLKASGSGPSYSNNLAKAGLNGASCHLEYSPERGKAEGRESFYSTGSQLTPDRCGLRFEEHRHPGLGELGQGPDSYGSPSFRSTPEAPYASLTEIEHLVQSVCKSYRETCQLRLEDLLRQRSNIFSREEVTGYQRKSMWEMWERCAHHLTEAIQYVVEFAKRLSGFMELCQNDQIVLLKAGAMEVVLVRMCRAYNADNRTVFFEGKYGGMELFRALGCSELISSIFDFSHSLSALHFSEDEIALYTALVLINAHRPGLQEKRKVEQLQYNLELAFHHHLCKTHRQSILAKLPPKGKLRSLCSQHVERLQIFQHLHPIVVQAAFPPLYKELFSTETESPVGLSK
Procedure, shortened: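 Transient MRTU transfection of HepG2 (TRANS format, exogenous NR-Gal4 chimera). 24 h dosing. Total RNA → oligo(dT) RT → PCR → 6-FAM labelling → HpaI cut → CE. Gain vs DMSO.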

[2] = molecular target: Retinoic acid receptor RXR-alpha (Homo sapiens) (UniProt P19793); assay: ATG_RXRa_TRANS: Attagene TRANS-FACTORIAL HepG2 Assay for human Retinoid X Receptor alpha (RXRa) (AID 2283012; active means hit-call score of the fitted dose curve at least 0.9, where 1 is the maximum)
Retinoic acid receptor RXR-alpha (Homo sapiens), sequence (P19793 whole entry, looked up, the tested form may be a part): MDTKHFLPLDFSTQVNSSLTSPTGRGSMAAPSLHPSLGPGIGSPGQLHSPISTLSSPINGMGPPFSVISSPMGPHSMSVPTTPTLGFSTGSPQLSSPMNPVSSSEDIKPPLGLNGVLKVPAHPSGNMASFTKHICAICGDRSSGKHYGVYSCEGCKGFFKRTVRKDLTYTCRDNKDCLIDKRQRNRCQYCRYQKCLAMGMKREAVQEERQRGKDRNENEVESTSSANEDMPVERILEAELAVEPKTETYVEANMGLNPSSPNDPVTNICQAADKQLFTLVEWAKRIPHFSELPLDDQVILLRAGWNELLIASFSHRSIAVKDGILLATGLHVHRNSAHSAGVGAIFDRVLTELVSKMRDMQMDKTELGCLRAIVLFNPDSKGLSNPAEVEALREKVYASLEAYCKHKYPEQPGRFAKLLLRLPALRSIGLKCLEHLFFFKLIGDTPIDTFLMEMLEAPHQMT
Procedure, shortened: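 Measures exogenous chimeric NR-GAL4 activity in transfected HepG2 liver cells after 24 h of dosing. Induced reporter mRNA was detected by RT-PCR with capillary electrophoresis, and gain of signal was analysed against DMSO.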

[3] = molecular target: human Retinoid X Receptor beta (RXRb), RXRB (gene 6257) (UniProt P28702); assay: ATG_RXRb_TRANS: Attagene TRANS-FACTORIAL HepG2 Assay for human Retinoid X Receptor beta (RXRb) (AID 2283013; active means hit-call score of the fitted dose curve at least 0.9, where 1 is the maximum)
human Retinoid X Receptor beta (RXRb), RXRB (gene 6257), sequence (P28702 whole entry, looked up, the tested form may be a part): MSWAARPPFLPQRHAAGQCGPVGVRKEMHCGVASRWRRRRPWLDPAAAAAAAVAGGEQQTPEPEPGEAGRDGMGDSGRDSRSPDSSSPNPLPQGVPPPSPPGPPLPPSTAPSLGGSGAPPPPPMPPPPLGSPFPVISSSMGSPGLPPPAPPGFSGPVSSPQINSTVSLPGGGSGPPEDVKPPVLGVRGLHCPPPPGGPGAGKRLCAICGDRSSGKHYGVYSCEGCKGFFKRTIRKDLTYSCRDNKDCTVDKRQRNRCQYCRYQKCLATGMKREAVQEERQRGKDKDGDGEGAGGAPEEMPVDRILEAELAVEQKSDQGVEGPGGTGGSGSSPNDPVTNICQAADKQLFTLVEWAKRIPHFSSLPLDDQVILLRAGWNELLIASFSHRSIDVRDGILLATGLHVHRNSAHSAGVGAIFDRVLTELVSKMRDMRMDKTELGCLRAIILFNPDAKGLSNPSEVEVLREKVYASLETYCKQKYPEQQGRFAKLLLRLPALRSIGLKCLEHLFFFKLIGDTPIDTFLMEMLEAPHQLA
Procedure, shortened: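 Chimeric receptor-Gal4 activity was assessed in transiently transfected human HepG2 cells after 24 h exposure. Transcripts from GAL4-UAS reporters were quantified by fluorescent RT-PCR and capillary electrophoresis, with DMSO as negative control and baseline.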

[4] = read-out: E-selectin (Homo sapiens) (UniProt P16581); assay: BSK_3C_Eselectin: BioMAP Diversity Plus: 3C Assay for Eselectin Biomarker Activity (AID 2283015); conditions: primary human endothelial cells (HUVEC); actives raise or lower the signal;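 on outcome: cell surface E-selectin protein quantified by ELISA 24 h after dosing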
Procedure, shortened: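 HUVEC, 3C stimulation; compound exposure 24 h; E-selectin by ELISA; gain- or loss-of-signal fitted bidirectionally vs DMSO baseline.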

[5] = read-out: Interleukin-1 alpha (IL1a), IL1A (gene 3552); assay: BSK_BE3C_IL1a: BioMAP Diversity Plus: BE3C Assay for Interleukin-1 alpha (IL1a) Biomarker Activity (AID 2283016); conditions: primary human bronchial epithelial cells; actives raise or lower the signal
Procedure, shortened: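 Signal from IL-1a ELISA, taken 24 h after chemical dosing of human bronchial epithelial cells, is compared with DMSO as baseline using bidirectional curve fitting.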

[6] = read-out: Monocyte Chemoattractant Protein-1 (MCP1), CCL2 (gene 6347); assay: BSK_3C_MCP1: BioMAP Diversity Plus: 3C Assay for Monocyte Chemoattractant Protein-1 (MCP1) Biomarker Activity (AID 2283017); conditions: primary human endothelial cells (HUVEC); actives raise or lower the signal
Procedure, shortened: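 HUVEC, 3C system; 24 h chemical exposure; MCP-1 by ELISA; bidirectional curve fit vs DMSO baseline.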

[7] = read-out: Monocyte Chemoattractant Protein-1 (MCP1), CCL2 (gene 6347); assay: BSK_4H_MCP1: BioMAP Diversity Plus: 4H Assay for Monocyte Chemoattractant Protein-1 (MCP1) Biomarker Activity (AID 2283018); conditions: primary human endothelial cells (HUVEC); actives raise or lower the signal
Procedure, shortened: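 Endothelial cells from umbilical vein were treated with test chemical, then after 24 h MCP-1 levels were quantified by ELISA; endpoint values came from bidirectional fitting with DMSO as baseline of activity.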

[8] = read-out: Human Leukocyte Antigen - DR isotype (HLADR), HLA-DRA (gene 3122); assay: BSK_3C_HLADR: BioMAP Diversity Plus: 3C Assay for Human Leukocyte Antigen - DR isotype (HLADR) Biomarker Activity (AID 2283019); conditions: primary human endothelial cells (HUVEC); actives raise or lower the signal;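 on outcome: ELISA of cell-surface HLA-DR on HUVEC 24 h after dosing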
Procedure, shortened: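 HUVEC, 3C stimulation, 24 h post-dose; HLA-DR by ELISA; bidirectional curve fit vs DMSO baseline; gain or loss of signal scored.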

[9] = molecular target: human RAR-related Orphan Receptor beta (RORb), RORB (gene 6096) (UniProt Q92753); assay: ATG_RORb_TRANS: Attagene TRANS-FACTORIAL HepG2 Assay for human RAR-related Orphan Receptor beta (RORb) (AID 2283010; active means hit-call score of the fitted dose curve at least 0.9, where 1 is the maximum)
human RAR-related Orphan Receptor beta (RORb), RORB (gene 6096), sequence (Q92753 whole entry, looked up, the tested form may be a part): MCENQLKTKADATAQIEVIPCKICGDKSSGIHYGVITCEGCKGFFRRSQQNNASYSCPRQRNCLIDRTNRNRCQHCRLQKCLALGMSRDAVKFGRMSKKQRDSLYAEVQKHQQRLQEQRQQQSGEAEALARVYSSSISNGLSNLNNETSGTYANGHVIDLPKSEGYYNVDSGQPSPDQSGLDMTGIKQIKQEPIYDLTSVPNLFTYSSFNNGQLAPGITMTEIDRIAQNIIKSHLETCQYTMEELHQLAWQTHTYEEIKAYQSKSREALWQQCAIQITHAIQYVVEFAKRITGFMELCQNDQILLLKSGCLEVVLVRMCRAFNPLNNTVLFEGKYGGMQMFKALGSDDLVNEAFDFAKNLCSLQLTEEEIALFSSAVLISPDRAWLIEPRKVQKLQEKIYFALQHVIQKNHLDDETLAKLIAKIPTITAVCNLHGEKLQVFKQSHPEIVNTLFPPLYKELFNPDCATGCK
Procedure, shortened: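 Transfect HepG2 with multiple GAL4-UAS reporter transcription units; dose chemicals for 24 h; isolate RNA, reverse-transcribe and PCR-amplify reporter sequences; label, digest and resolve fragments by capillary electrophoresis; fit increases relative to DMSO.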

[10] = molecular target: human Thyroid Receptor alpha (THRa1), THRA (gene 7067) (UniProt P10827); assay: ATG_THRa1_TRANS: Attagene TRANS-FACTORIAL HepG2 Assay for human Thyroid Receptor alpha (THRa1) (AID 2283014; active means hit-call score of the fitted dose curve at least 0.9, where 1 is the maximum)
human Thyroid Receptor alpha (THRa1), THRA (gene 7067), sequence (P10827 whole entry, looked up, the tested form may be a part): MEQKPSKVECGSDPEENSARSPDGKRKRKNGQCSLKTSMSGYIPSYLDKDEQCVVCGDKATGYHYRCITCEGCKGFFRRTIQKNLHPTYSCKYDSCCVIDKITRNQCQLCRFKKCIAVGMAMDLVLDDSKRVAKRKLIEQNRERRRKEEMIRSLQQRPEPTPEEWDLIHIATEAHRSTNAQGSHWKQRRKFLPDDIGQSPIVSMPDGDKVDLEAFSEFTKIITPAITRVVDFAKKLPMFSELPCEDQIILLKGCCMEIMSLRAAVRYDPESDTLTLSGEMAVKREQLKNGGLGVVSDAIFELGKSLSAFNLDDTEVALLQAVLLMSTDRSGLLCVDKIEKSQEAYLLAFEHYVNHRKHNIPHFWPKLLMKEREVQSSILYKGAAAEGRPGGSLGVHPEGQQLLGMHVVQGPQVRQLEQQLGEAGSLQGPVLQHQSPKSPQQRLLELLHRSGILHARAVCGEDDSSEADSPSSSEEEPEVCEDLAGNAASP
Procedure, shortened: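 Transient HepG2 transfection, NR-Gal4 chimera driving GAL4-UAS reporters; 24 h compound exposure; total RNA, oligo(dT) RT, PCR, fluorescent primer extension, capillary electrophoresis. Upward direction vs DMSO control.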

E-selectin (Homo sapiens), sequence (P16581 whole entry, looked up): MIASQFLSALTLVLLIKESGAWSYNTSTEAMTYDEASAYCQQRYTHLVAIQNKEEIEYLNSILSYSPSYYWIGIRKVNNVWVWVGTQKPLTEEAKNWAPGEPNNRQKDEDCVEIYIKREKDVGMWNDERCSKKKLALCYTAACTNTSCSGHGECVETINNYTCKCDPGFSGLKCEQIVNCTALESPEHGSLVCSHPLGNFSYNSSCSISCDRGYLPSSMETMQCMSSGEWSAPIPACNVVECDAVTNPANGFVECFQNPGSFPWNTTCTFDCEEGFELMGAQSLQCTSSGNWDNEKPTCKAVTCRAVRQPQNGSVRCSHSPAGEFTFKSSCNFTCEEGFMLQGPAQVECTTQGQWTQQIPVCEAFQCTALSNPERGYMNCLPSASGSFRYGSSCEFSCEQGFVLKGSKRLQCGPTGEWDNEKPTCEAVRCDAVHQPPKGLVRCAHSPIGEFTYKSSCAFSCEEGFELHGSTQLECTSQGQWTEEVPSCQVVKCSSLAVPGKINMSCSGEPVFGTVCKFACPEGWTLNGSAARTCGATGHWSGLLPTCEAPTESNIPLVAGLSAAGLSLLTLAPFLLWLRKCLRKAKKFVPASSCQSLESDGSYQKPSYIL

**Q.** What does the source list for OC(O)(C(F)C(O)(O)C(F)(F)F)C(F)(F)F?
**A.** AC50 [1]: 220 µM (active) and 106 µM (active); outcome [2]: inactive; outcome [3]: inactive; outcome [4]: inactive; outcome [5]: inactive; outcome [6]: inactive; outcome [7]: inactive; AC50 [8]: 17.6 µM (active); outcome [8]: inactive

**Q.** With Cn1c(=O)c2[nH]cnc2n(C)c1=O as the molecule, how does the outcome [1] read?
**A.** inactive

**Q.** And the outcome [2]?
**A.** inactive

**Q.** And the outcome [4]?
**A.** inactive

**Q.** What about the outcome [5] of the same molecule?
**A.** inactive

**Q.** And the outcome [6]?
**A.** inactive

**Q.** And the outcome [7]?
**A.** inactive

**Q.** And the outcome [8]?
**A.** inactive

**Q.** What does the source list for OC[C@H]1O[C@@H]2O[C@H]3[C@H](O)[C@@H](O)[C@@H](O[C@H]4[C@H](O)[C@@H](O)[C@@H](O[C@H]5[C@H](O)[C@@H](O)[C@@H](O[C@H]6[C@H](O)[C@@H](O)[C@@H](O[C@H]7[C@H](O)[C@@H](O)[C@@H](O[C@H]1[C@H](O)[C@H]2O)O[C@@H]7CO)O[C@@H]6CO)O[C@@H]5CO)O[C@@H]4CO)O[C@@H]3CO?
**A.** outcome [9]: inactive; outcome [3]: inactive; outcome [4]: inactive; outcome [5]: inactive; outcome [6]: inactive; outcome [7]: inactive; outcome [8]: inactive

**Q.** For O=C(NO)C1(NS(=O)(=O)c2ccc(Oc3ccc(F)cc3)cc2)CCOCC1, which outcome [1] is on record?
**A.** inactive

**Q.** And the outcome [2]?
**A.** inactive

**Q.** What about the outcome [10] of the same molecule?
**A.** inactive

**Q.** And the outcome [4]?
**A.** inactive

**Q.** And the outcome [5]?
**A.** inactive

**Q.** What about the outcome [6] of the same molecule?
**A.** inactive

**Q.** What about the outcome [7] of the same molecule?
**A.** inactive

**Q.** And the outcome [8]?
**A.** inactive

**Q.** What does the source list for CC(C)CCCCCCOC(=O)C1CCCCC1C(=O)OCCCCCCC(C)C (configuration not stated)?
**A.** outcome [9]: inactive; outcome [10]: inactive; outcome [4]: inactive; outcome [5]: inactive; outcome [6]: inactive; outcome [7]: inactive; outcome [8]: inactive

**Q.** With O=S1(=O)CCCO1 as the molecule, how does the outcome [9] read?
**A.** inactive

**Q.** And the outcome [3]?
**A.** inactive

**Q.** And the outcome [10]?
**A.** inactive

**Q.** What about the outcome [4] of the same molecule?
**A.** inactive

**Q.** What about the outcome [5] of the same molecule?
**A.** inactive

**Q.** And the outcome [6]?
**A.** inactive

**Q.** And the outcome [7]?
**A.** inactive

**Q.** And the outcome [8]?
**A.** inactive

**Q.** Which outcome [1] does the source give for CCCCCCCC1CCC(=O)O1 (configuration not stated) here?
**A.** inactive

**Q.** What about the outcome [2] of the same molecule?
**A.** inactive

**Q.** And the outcome [3]?
**A.** inactive

**Q.** And the outcome [4]?
**A.** inactive

**Q.** What about the outcome [5] of the same molecule?
**A.** inactive

**Q.** And the outcome [6]?
**A.** inactive

**Q.** And the outcome [7]?
**A.** inactive

**Q.** And the outcome [8]?
**A.** inactive

**Q.** Which results are given for OCc1ccccc1?
**A.** outcome [1]: inactive; AC50 [2]: 5.67 µM (active); outcome [2]: inactive; AC50 [3]: 1.09 µM (active); outcome [10]: inactive; outcome [4]: inactive; outcome [5]: inactive; outcome [6]: inactive; outcome [7]: inactive; outcome [8]: inactive

**Q.** Which outcome [1] does the source give for CC[C@H](C)C(=O)O[C@H]1C[C@H](O)C=C2C=C[C@H](C)[C@H](CC[C@@H](O)C[C@@H](O)CC(=O)O)[C@H]21 here?
**A.** inactive

**Q.** What about the outcome [3] of the same molecule?
**A.** inactive

**Q.** And the outcome [10]?
**A.** inactive

**Q.** What about the outcome [4] of the same molecule?
**A.** inactive

**Q.** And the outcome [5]?
**A.** inactive

**Q.** What about the outcome [6] of the same molecule?
**A.** inactive

**Q.** And the outcome [7]?
**A.** inactive

**Q.** And the outcome [8]?
**A.** inactive

**Q.** With CC(=O)c1ccccc1 as the molecule, how does the outcome [2] read?
**A.** inactive

**Q.** And the outcome [10]?
**A.** inactive

**Q.** And the outcome [4]?
**A.** inactive

**Q.** And the outcome [5]?
**A.** inactive

**Q.** And the outcome [6]?
**A.** inactive

**Q.** What about the outcome [7] of the same molecule?
**A.** inactive

**Q.** What about the outcome [8] of the same molecule?
**A.** inactive

**Q.** Which results are given for CCn1nc(C)c2c1C(=O)NCC(c1ccc(O)cc1)=N2?
**A.** outcome [3]: inactive; outcome [10]: inactive; outcome [4]: inactive; outcome [5]: inactive; outcome [6]: inactive; outcome [7]: inactive; outcome [8]: inactive

**Q.** Cc1nc(-c2ccccn2)ncc1C(=O)Nn1cc(C)c2cc(F)ccc21 was tested. Which outcome [10] did it give?
**A.** inactive

**Q.** And the outcome [4]?
**A.** inactive

**Q.** And the outcome [5]?
**A.** inactive

**Q.** And the outcome [6]?
**A.** inactive

**Q.** What about the outcome [7] of the same molecule?
**A.** inactive

**Q.** What about the AC50 [8] of the same molecule?
**A.** 20 µM (active)

**Q.** Which results are given for O=C1CN(N=Cc2ccc([N+](=O)[O-])o2)C(=O)N1?
**A.** outcome [2]: inactive; AC50 [3]: 45.6 µM (active); outcome [10]: inactive; AC50 [4]: 9.86 µM (active); outcome [5]: inactive; outcome [6]: inactive; outcome [7]: inactive; outcome [8]: inactive

**Q.** What does the source list for OC(CCl)CCl?
**A.** outcome [4]: inactive; outcome [5]: inactive; outcome [6]: inactive; outcome [7]: inactive; outcome [8]: inactive

**Q.** For CCCCOC(=O)c1ccccc1, which outcome [2] is on record?
**A.** inactive

**Q.** And the outcome [3]?
**A.** inactive

**Q.** And the outcome [4]?
**A.** inactive

**Q.** And the outcome [5]?
**A.** inactive

**Q.** What about the outcome [6] of the same molecule?
**A.** inactive

**Q.** And the outcome [7]?
**A.** inactive

**Q.** And the outcome [8]?
**A.** inactive

**Q.** For CCCCN1C(=O)[C@@H]([C@H](O)C2CCCCC2)NC(=O)C12CCN(Cc1ccc(Oc3ccc(C(=O)O)cc3)cc1)CC2, which outcome [4] is on record?
**A.** inactive

**Q.** And the outcome [5]?
**A.** inactive

**Q.** What about the AC50 [6] of the same molecule?
**A.** 14.9 µM (active)

**Q.** What about the outcome [7] of the same molecule?
**A.** inactive

**Q.** And the AC50 [8]?
**A.** 32.1 µM (active)

**Q.** For O=C(O)c1cccc(C[C@@H]2COc3ccc(OCc4nc5cc(F)ccc5s4)cc3[C@@H]2O)c1, which outcome [2] is on record?
**A.** inactive

**Q.** What about the outcome [3] of the same molecule?
**A.** inactive

**Q.** And the outcome [4]?
**A.** inactive

**Q.** What about the outcome [5] of the same molecule?
**A.** inactive

**Q.** What about the outcome [6] of the same molecule?
**A.** inactive

**Q.** And the outcome [7]?
**A.** inactive

**Q.** And the outcome [8]?
**A.** inactive

**Q.** For CCCCCCCCCCCCCCO, which outcome [2] is on record?
**A.** inactive

**Q.** What about the AC50 [3] of the same molecule?
**A.** 45.4 µM (active)

**Q.** And the outcome [10]?
**A.** inactive

**Q.** What about the AC50 [4] of the same molecule?
**A.** 36.7 µM (active)

**Q.** And the outcome [5]?
**A.** inactive

**Q.** What about the AC50 [6] of the same molecule?
**A.** 30.5 µM (active)

**Q.** What about the AC50 [7] of the same molecule?
**A.** 29.6 µM (active)

**Q.** And the AC50 [8]?
**A.** 36.7 µM (active)
